{"source": "PubChem BioAssay AID651657", "about": "(Broad Institute, 2012)", "note": "Measured potencies and affinities stand elsewhere. Active and inactive are the calls of the source.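 Rule for the calls: active = signal falls, with fitted half-maximal concentration at most twice the top valid dose tested; inconclusive = flat curve with partial signal loss, or poor curve fit; inactive = the rest, including signal rising instead.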", "data": [{"biological_target": "DNA repair and recombination protein RAD54-like (Homo sapiens) (UniProt Q92698)", "sequence (Q92698 whole entry, looked up)": "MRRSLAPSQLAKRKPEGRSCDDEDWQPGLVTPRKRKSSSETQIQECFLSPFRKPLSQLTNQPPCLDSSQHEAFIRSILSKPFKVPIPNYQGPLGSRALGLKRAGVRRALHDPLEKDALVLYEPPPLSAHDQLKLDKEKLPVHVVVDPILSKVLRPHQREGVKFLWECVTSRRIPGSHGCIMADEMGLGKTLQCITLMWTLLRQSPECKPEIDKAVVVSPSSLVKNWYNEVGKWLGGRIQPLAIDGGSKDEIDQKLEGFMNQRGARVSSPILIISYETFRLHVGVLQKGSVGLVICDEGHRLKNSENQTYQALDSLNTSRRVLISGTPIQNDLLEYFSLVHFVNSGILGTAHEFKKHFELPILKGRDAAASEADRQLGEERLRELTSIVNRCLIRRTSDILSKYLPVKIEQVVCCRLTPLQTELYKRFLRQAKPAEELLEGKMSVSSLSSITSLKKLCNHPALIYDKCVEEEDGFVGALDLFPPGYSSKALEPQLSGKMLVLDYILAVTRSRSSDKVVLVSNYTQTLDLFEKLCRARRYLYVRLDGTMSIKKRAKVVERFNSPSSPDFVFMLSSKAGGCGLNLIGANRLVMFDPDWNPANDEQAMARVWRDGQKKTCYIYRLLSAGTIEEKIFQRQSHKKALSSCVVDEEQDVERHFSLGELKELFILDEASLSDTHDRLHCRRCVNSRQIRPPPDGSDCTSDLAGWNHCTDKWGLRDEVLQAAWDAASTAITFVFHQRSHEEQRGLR", "assay": "inhibitors of human RAD54 branch migration, confirmation, biochemical, fluorescence, cherry-picked samples, dose series (AID 651657)", "details": "FAM/BHQ fluorescence, 60 min; series mostly up to 50 µM; activity change, negative = inhibition: at the top concentration", "values": [{"smiles": "Nc1ccc(CCN2CCCC2)cc1", "activity change, negative = inhibition": "-2.84% (inactive)"}, {"smiles": "CCN1CCN(c2ccc(N)c(C)c2)CC1", "activity change, negative = inhibition": "-10.9% (inactive)"}, {"smiles": "Nc1ccnn1C1CCNCC1", "activity change, negative = inhibition": "0.708% (inactive)"}]}]}
